From PubChem BioAssay (NCI)
The panel holds about 79,000 compounds, 15% with a hit somewhere; the sample as a whole holds those more often. Activity calls are given as the source filed them. Cut-off read from the data, not from the text of the source: active = growth inhibition above about 70%; inactive = the rest.

Experiments:
[1] = NCI Yeast Anticancer Drug Screen. Data for the sgs1 strain (AID 173);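 note: 0% = growth of vehicle-only control cultures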; details: S. cerevisiae sgs1 mutant, stronger effect = higher value
Procedure, shortened: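 Growth of a yeast strain bearing a defined genetic alteration is measured after compound treatment. Inhibition is expressed relative to vehicle-only controls.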

[2] = NCI Yeast Anticancer Drug Screen. Data for the mlh1 rad18 strain (AID 175); details: S. cerevisiae mlh1 rad18 strain growth inhibition, stronger effect = higher value
Procedure, shortened: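 Read-out is yeast growth inhibition, calculated against vehicle-only controls. The compound was applied to a strain engineered with DNA damage repair alterations.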

[3] = NCI Yeast Anticancer Drug Screen. Data for the rad18 strain (AID 177); details: S. cerevisiae rad18 mutant growth inhibition, stronger effect = higher value
Procedure, shortened: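 Growth of the mutant yeast strain after compound exposure, normalised to vehicle-only cultures.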

[4] = NCI Yeast Anticancer Drug Screen. Data for the rad52 strain (AID 147);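 note: 0% = growth of vehicle-treated control cultures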; details: S. cerevisiae rad52 mutant growth inhibition, stronger effect = higher value
Procedure, shortened: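 Compounds are applied to a genetically defined yeast strain lacking normal DNA damage repair, and inhibition of growth is expressed relative to cultures given vehicle only.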

[5] = NCI Yeast Anticancer Drug Screen. Data for the wt1 strain (AID 149);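 note: 0% = growth of vehicle-treated wt1 cultures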; details: S. cerevisiae wt1 strain (SPY 50644) growth inhibition, stronger effect = higher value
Procedure, shortened: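 Measured: growth of wt1 yeast under compound versus vehicle treatment, reported as inhibition.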

[6] = NCI Yeast Anticancer Drug Screen. Data for the mgt1 strain (AID 153); details: S. cerevisiae mgt1 mutant growth inhibition, stronger effect = higher value
Procedure, shortened: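 Strain: mgt1 yeast, one of a set carrying defined DNA damage repair or cell cycle control alterations. Compound-treated growth compared with vehicle.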

[7] = NCI Yeast Anticancer Drug Screen. Data for the rad50 strain (AID 155);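 note: 0% = growth of vehicle-only cultures of the same strain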; details: S. cerevisiae rad50 strain growth inhibition, stronger effect = higher value
Procedure, shortened: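 Growth of the mutant yeast was measured after compound exposure and referenced to vehicle-treated cultures.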

[8] = NCI Yeast Anticancer Drug Screen. Data for the mec2-1 strain (AID 157); details: S. cerevisiae mec2-1 strain, stronger effect = higher value
Procedure, shortened: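 Strain: mec2-1 (DNA repair/cell cycle alteration). Compound exposure, then growth measured; inhibition expressed relative to vehicle.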

[9] = NCI Yeast Anticancer Drug Screen. Data for the rad14 strain (AID 159);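 note: 0% = growth of vehicle-treated control cultures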; details: S. cerevisiae rad14 strain growth inhibition, stronger effect = higher value
Procedure, shortened: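 Here, inhibition of yeast growth was measured after compound exposure, using a strain with a genetic defect in DNA damage repair and vehicle-treated cultures as the reference.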

[10] = NCI Yeast Anticancer Drug Screen. Data for the sgs1 mgt1 strain (AID 161);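 note: 0% = growth of cultures given vehicle only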; details: S. cerevisiae sgs1 mgt1 strain, stronger effect = higher value
Procedure, shortened: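 Genetically altered yeast, compound exposure, growth inhibition relative to vehicle.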

[11] = NCI Yeast Anticancer Drug Screen. Data for the CLN2oe strain (AID 163);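 note: 0% = growth of vehicle-only control cultures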; details: S. cerevisiae CLN2oe strain, stronger effect = higher value
Procedure, shortened: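 Growth of a genetically modified yeast strain is measured after compound exposure and compared with cultures given vehicle alone.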

[12] = NCI Yeast Anticancer Drug Screen. Data for the cln2 rad14 strain (AID 165);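 note: 0% = growth equal to vehicle treated cultures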; details: S. cerevisiae cln2 rad14 strain, stronger effect = higher value
Procedure, shortened: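 Compounds are applied to the cln2 rad14 yeast strain, and growth is then compared with that of vehicle-treated cultures to give inhibition.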

[13] = NCI Yeast Anticancer Drug Screen. Data for the bub3 strain (AID 167); details: S. cerevisiae bub3 mutant strain, stronger effect = higher value
Procedure, shortened: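 Whole-cell yeast assay. The mutant strain was incubated with compounds, and growth inhibition was determined by comparison with vehicle-treated cells.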

[14] = NCI Yeast Anticancer Drug Screen. Data for the wt2 strain (AID 169);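 note: 0% = growth of vehicle-treated yeast cultures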; details: S. cerevisiae wt2 strain growth inhibition, stronger effect = higher value
Procedure, shortened: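 This strain belongs to a panel of yeast strains with defined genetic alterations in DNA damage repair or cell cycle control. Compounds are applied, and growth inhibition is measured against vehicle-treated cultures.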

[15] = NCI Yeast Anticancer Drug Screen. Data for the mlh1 strain (AID 171);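 note: 0% = growth of vehicle-treated control cultures of the same strain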; details: S. cerevisiae mlh1 strain growth inhibition, stronger effect = higher value
Procedure, shortened: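 Growth of the mutant yeast strain after compound exposure, expressed as inhibition relative to vehicle-only controls.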

[16] = at 5.0 µM (retest, dose inferred, filed as 0.5)
[17] = at 50.0 µM (retest, dose inferred, filed as 5.0)

Measured: growth inhibition

CC(C)C(C)/C=C\C(C)C1CCC2C3=CC=C4CC(O)CCC4(C)C3CCC21C (stereo unspecified)
active: [2]; [17] 81% | [2]; at 50.0 µM 86.5%
inactive: [1]; at 1.2 µM -1% | [1]; at 3.7 µM -4% | [1]; at 11.0 µM -3% | [1]; at 33.0 µM -6% | [1]; at 100.0 µM 19% | [2]; [16] 40% | [3]; at 1.2 µM -2% | [3]; at 3.7 µM -5% | [3]; at 11.0 µM -13% | [3]; at 33.0 µM -19% | [3]; at 100.0 µM -7%

O=C1c2ccccc2C(=O)N1CCCC(=O)n1cc(F)c(=O)[nH]c1=O
active: [6]; at 33.0 µM 74% | [6]; at 100.0 µM 91% | [7]; at 50.0 µM 71.3% | [7]; at 100.0 µM 79% | [8]; at 33.0 µM 73% | [8]; [17] 88% | [8]; at 50.0 µM 83.2% | [8]; at 100.0 µM 93% | [10]; at 50.0 µM 85.2% | [14]; at 100.0 µM 82% | [15]; at 100.0 µM 78% | [1]; at 33.0 µM 72% | [1]; at 100.0 µM 88%
inactive: [4]; at 1.2 µM -31% | [4]; at 3.7 µM -33% | [4]; at 11.0 µM 0% | [4]; at 33.0 µM 29% | [4]; at 100.0 µM 8% | [5]; at 1.2 µM -51% | [5]; at 3.7 µM -43% | [5]; at 11.0 µM -26% | [5]; at 33.0 µM -21% | [5]; at 100.0 µM 34% | [6]; at 1.2 µM 5% | [6]; at 3.7 µM 23% | [6]; at 11.0 µM 47% | [7]; at 1.2 µM -3% | [7]; at 3.7 µM 2% | [7]; [16] 27% | [7]; at 11.0 µM 18% | [7]; at 33.0 µM 51% | [7]; [17] 66% | [8]; at 1.2 µM -24% | [8]; at 3.7 µM -19% | [8]; [16] 20% | [8]; at 11.0 µM 18% | [9]; at 1.2 µM -33% | [9]; at 3.7 µM -40% | [9]; at 11.0 µM -26% | [9]; at 33.0 µM -7% | [9]; at 100.0 µM 40% | [10]; [16] 24% | [10]; [17] 64% | [11]; at 1.2 µM 2% | [11]; at 3.7 µM 19% | [11]; at 11.0 µM -19% | [11]; at 33.0 µM 10% | [11]; at 100.0 µM 38% | [12]; [16] 30% | [12]; [17] 61% | [12]; at 50.0 µM 27.1% | [13]; at 1.2 µM 9% | [13]; at 3.7 µM 17% | [13]; [16] 11% | [13]; at 11.0 µM 10% | [13]; at 33.0 µM 45% | [13]; [17] 19% | [13]; at 50.0 µM 46.5% | [13]; at 100.0 µM 60% | [14]; at 1.2 µM -19% | [14]; at 3.7 µM -12% | [14]; at 11.0 µM 16% | [14]; at 33.0 µM 56% | [15]; at 1.2 µM -20% | [15]; at 3.7 µM -18% | [15]; at 11.0 µM 17% | [15]; at 33.0 µM 59% | [1]; at 1.2 µM -14% | [1]; at 3.7 µM 7% | [1]; at 11.0 µM 41% | [2]; [16] 39% | [2]; [17] 68% | [2]; at 50.0 µM 60.2% | [3]; at 1.2 µM 11% | [3]; at 3.7 µM 5% | [3]; at 11.0 µM 14% | [3]; at 33.0 µM 42% | [3]; at 100.0 µM 68%
